# RE007 growth inh – less growth of the S. pombe RE007 Vpr strain; Potency, µM (highest dose often 92.2 µM), for the others: at the highest dose activity change, negative = less growth, usual class: inhibitors; AID 651644; hit rate 0.21% among 360,000; S. pombe RE007 Vpr strain, BacTiter-Glo ATP luminescence, 24 h; active = well fitted falling curve with a large enough effect; inconclusive = small, poorly fitted or top-dose-only effect; inactive = no such curve, though single readings can be large or run the other way; note: potency is the fitted concentration of half-maximal effect; % is set by controls: 0 for no effect and ±100 for the full control effect; nearly all actives have a fitted effect of over 50% in size
#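 Fission yeast RE007 carrying one integrated HIV-1 vpr copy, seeded at OD 0.01 in PMG+AL medium with 23 nL pinned compound. Grown 24 h at 30 degrees; viability read by BacTiter-Glo luminescence after 5 min.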
# LmPK inhibitor – LmPK (Leishmania mexicana) enzyme inhibition; Potency, µM (doses to about 57.5 µM), inactives show at the top dose activity change, negative = inhibition, usual class: inhibitors; hit rate 0.37% among 290,000; purified LmPK, Kinase-Glo ATP luminescence, 1 h; Q27686; note: potency is the fitted concentration of half-maximal effect; % is set by controls: 0 for no effect and ±100 for the full control effect
#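 0.1 nM LmPK, 0.5 mM PEP, 0.1 mM ADP; 50 mM imidazole pH 7.2, 7 mM MgCl2, 50 mM KCl; 1 h RT. Kinase-Glo luminescence readout, normalized to no-enzyme (full inhibition) and uninhibited wells.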
# TbPYK inhibitor – inhibitors of Trypanosoma brucei pyruvate kinase; TbPYK enzyme, Kinase-Glo Plus ATP luminescence, 45 min; hit rate 0.12% among 410,000; Q57TT1; Potency, µM (titrated, usually from 76.8 µM), for the others: at the highest dose activity, negative = inhibition, hits mostly inhibitors; note: potency is the fitted concentration of half-maximal effect; % is set by controls: 0 for no effect and ±100 for the full control effect; nearly all actives have a fitted effect of over 50% in size
#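 Screened from lowest to highest concentration, compounds were pinned into TbPYK/substrate mixtures, and ADP (130 uM final) was added. Plates sat at room temperature for 45 min prior to Kinase-Glo Plus detection by luminescence.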
# FBPA Giardia inh – Giardia lamblia aldolase inhibition; purified Giardia FBPA; A8B2U2; hit rate 0.71% among 290,000; Potency, µM (top dose mostly 59.6 µM), for inactives: at the highest dose activity, negative = inhibition, hits mostly inhibitors; note: potency is the fitted concentration of half-maximal effect; % is set by controls: 0 for no effect and ±100 for the full control effect; nearly all actives have a fitted effect of over 55% in size
# Target sequence (A8B2U2 whole entry, looked up): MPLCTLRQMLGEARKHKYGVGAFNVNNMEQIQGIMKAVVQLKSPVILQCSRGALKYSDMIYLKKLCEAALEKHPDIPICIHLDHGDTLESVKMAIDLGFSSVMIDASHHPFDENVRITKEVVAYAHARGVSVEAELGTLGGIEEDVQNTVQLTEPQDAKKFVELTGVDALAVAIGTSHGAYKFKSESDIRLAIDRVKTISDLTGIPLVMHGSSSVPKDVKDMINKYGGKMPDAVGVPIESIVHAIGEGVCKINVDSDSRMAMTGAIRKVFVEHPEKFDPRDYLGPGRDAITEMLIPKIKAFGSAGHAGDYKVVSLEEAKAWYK
#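 40 nM FBPA preincubated 10 min at RT with compound (up to 57.5 uM final), then substrate plus GAPDH/TPI/NAD/arsenate coupling and diaphorase/resazurin added. Fluorescence read after 20 min at RT, 525/598 nm.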
# CHX counter – affects cycloheximide protein synthesis inhibition readout, counter-screen | cell reporter, cycloheximide protein synthesis inhibition counterscreen | max response, % | hit rate 12% among 300,000; in the data active = max response mostly above about 13%, no sharp cut-off; inactive = mostly below about 14%; note: read at 38.3 µM for the half of the compounds with a filed dose; 0% is about no effect
# Shiga inhibitor – blocks Shiga toxin action in Vero cells; Vero cells, Shiga toxin protein synthesis inhibition reporter; inhibition, % at 38.7 µM; hit rate 9.2% among 290,000; in the data active = inhibition mostly above about 28%, no sharp cut-off; inactive = mostly below about 43%; note: 0% is about no effect
# Starred values were filed as active, the others as inactive; ? = inconclusive; / = no result given; + = active, no number; [ ] = dose if it differs, or a comment. This is one part of a sample in which hits are shown more often than they occur. Unless noted, calls come from the whole dose curve; as a rule, active = well fitted curve in the direction sought with a large enough effect; inconclusive = small, poorly fitted or top-dose-only effect, or another doubt; inactive = no such curve, though single readings can be large; an effect the other way counts as inactive or inconclusive.
SMILES,RE007 growth inh,LmPK inhibitor,TbPYK inhibitor,FBPA Giardia inh,CHX counter,Shiga inhibitor
Cc1cc(Cl)ccc1OCc1nc(-c2ccc(-n3cccc3)cc2)no1,/,/,-4.7%,/,/,/
COc1c(CC=C(C)C)cc(C2CC(=O)c3c(O)cc(O)cc3O2)cc1CC=C(C)C (configuration not stated),-3.0%,0.0%,-1.6%,-15.6%,+,19.1
O=c1c2cc(F)ccc2sn1-c1ccccc1Cl,?,/,11.2µM*,/,/,/
C1CCC(C23CC4CC(CC(C4)C2)C3)NC1 (configuration not stated),21.2%,5.9%,-3.3%,1.6%,-4.6,-1.3
Cc1ccc(C2C(C(=O)c3cc4ccccc4o3)=C(O)C(=O)N2CCN2CCOCC2)cc1 (configuration not stated),10.9%,1.1%,-0.6%,/,17.1,34.9
Cc1nc2ccc(NC(=O)c3cccc(C(F)(F)F)c3)cc2o1,-17.1%,8.1%,-3.1%,-2.8%,20.6*,60.3
Cc1ccc(Cn2c(=O)sc3ccccc3c2=O)cc1,-5.8%,5.9%,0.8%,-3.9%,-1.0,-3.1
CCOc1ccc(/C=C/c2nc(C#N)c(Nc3ccc(OCC)cc3)o2)cc1,/,/,4.2%,/,/,/
COc1ccc(CNC(=O)C(c2ccco2)N(C(=O)c2ccccn2)c2ccccc2)cc1 (configuration not stated),-3.8%,6.9%,8.7%,1.6%,38.1*,83.6*
O=C(NCc1ccccc1)C(c1ccncc1)N(C(=O)c1ccccn1)c1ccccc1 (configuration not stated),2.4%,-8.7%,0.8%,-3.4%,24.9*,60.0*
COc1ccc(N(C(=O)c2cnccn2)C(C(=O)NCc2ccccc2)c2ccc(O)cc2)cc1 (configuration not stated),-13.1%,-4.6%,1.8%,1.7%,27.8*,75.3*
CC(=O)c1cccc(NC(=O)c2noc3c2CCCC3)c1,/,/,-4.0%,/,/,/
CCN(Cc1ccccc1)C(=O)CN1C(=O)COc2ccc(S(=O)(=O)N3CCOCC3)cc21,/,/,-0.1%,/,/,/
CCCCN(C)CCCNC(=O)Cn1ncc2c3ccccc3n(Cc3cc(C)ccc3C)c2c1=O,/,/,0.0%,/,/,/
COc1cc(C(=O)OCC(=O)NC2CC2)ccc1OCCC(C)C,8.1%,/,6.7%,/,/,/
CNc1ccc2c3c(cccc13)C(=O)N(C)C2=O,/,0.6%,-13.1%,-3.7%,-3.0,-4.4
CS(=O)(=O)c1ncc(Cl)c(C(=O)Nc2ccc(N3CCOCC3)cc2)n1,-15.7%,2.7%,-3.6%,-23.1%,59.7*,67.3*
CC(C)=CCc1c(O)cc2c(c1O)C(=O)CC(c1ccc(O)cc1)O2 (configuration not stated),-21.1%,5.3%,-8.5%,-11.0%,22.9*,29.3
Cc1ccc(S(=O)(=O)N2CCCc3ccccc32)cc1C,7.5%,-3.2%,1.6%,3.1%,16.7*,22.8*
COc1ccc(-c2n[nH]c(=S)n2C2CCCCC2)cc1,18.1%,4.47µM*,?,11.1%,-4.4,-16.0
Cc1ccc(CSc2nc(N)cc(N)n2)cc1,0.7%,0.1%,2.4%,0.1%,25.0*,/
CCCS(=O)(=O)NCc1cn2c(C)csc2n1,0.1%,-6.0%,-10.7%,2.9%,32.2*,49.4*
O=C(Nc1ccc2oc(-c3cccc(F)c3)nc2c1)c1ccc2ccccc2c1,/,/,-0.7%,/,/,/
COc1ccc(-c2nc(SCc3cc(=O)c4cc(C)ccc4[nH]3)n[nH]2)cc1,/,/,-8.1%,/,/,/
COc1ccc(NC(=O)CN2C(=O)COc3ccccc32)cc1OC,5.6%,3.5%,-1.4%,2.2%,-3.3,/
SMILES,RE007 growth inh,LmPK inhibitor,TbPYK inhibitor,FBPA Giardia inh,CHX counter,Shiga inhibitor
COc1ccc2[nH]c3c(c2c1)CNCC3,0.5%,/,7.4%,/,/,/
Cc1onc(-c2ccccc2)c1-c1nnc(CN2CCN(S(=O)(=O)c3ccccc3)CC2)o1,-15.7%,/,-5.8%,/,/,/
Cc1coc2c1C(=O)C(=O)c1c-2ccc2c(C)cccc12,-13.8%,-2.4%,-18.2%,1.26µM*,18.1*,35.4*
C(=N\Nc1nc2ccccc2[nH]1)/c1ccc2c(c1)OCO2,-14.6%,1.8%,-12.4%,-0.6%,35.2*,87.5*
CC1CCCCC1n1c(-c2cccnc2)n[nH]c1=S (configuration not stated),9.4%,20µM*,11.2µM*,-5.6%,-2.7,-8.4
S=c1[nH]c(-c2ccccc2)cn1/N=C/c1ccc(Br)cc1,4.3%,0.1%,-31.9%,4.4%,19.7*,35.8
CCOCCCn1c(SCC(=O)Nc2cc(C)ccc2C)nc2c(oc3ccccc32)c1=O,/,/,-6.3%,/,/,/
O=C(/C=C/c1cccs1)N1CCN(c2ccc(O)cc2)CC1,137.3%,15.8µM*,-9.6%,-24.1%,11.3,30.9
COc1ccc(OC)c(S(=O)(=O)N2CCCc3ccccc32)c1,-8.9%,8.6%,-3.5%,-15.2%,-5.1,-9.8
COc1cc2[nH]c(-c3cccc(F)c3)cc(=O)c2cc1OC,1.0%,1.3%,-6.3%,5.7%,-2.6,-14.3
S=c1[nH]nc(-c2cccnc2)n1C1CCCCC1,0.5%,8.91µM*,?,-22.8%,-5.0,-19.3
Cc1cccc(CS(=O)(=O)c2ncc(Cl)c(C(=O)NCc3ccccc3)n2)c1,-5.2%,-8.7%,8.1%,/,23.7*,38.3*
Cc1ccc(O)c(NC(=O)c2noc3c2CCCCC3)c1,5.7%,-9.5%,4.3%,-16.1%,42.2*,184.6*
C/C=C(\C)CN1CCC(Oc2ccc(C(=O)NCc3ccccn3)cc2)CC1,-2.5%,-5.5%,-5.9%,/,10.2,-6.1
CN1/C(=C\C=Nc2ccccc2)C(C)(C)c2ccccc21,-8.1%,-18.9%,-2.6%,-28.3%,-2.3,-15.5
CSc1nsc(SCC(=O)Nc2ccc(F)cc2)n1,-3.0%,-1.3%,6.6%,-3.8%,9.1,42.1
O=c1c2ccc(F)cc2sn1-c1ccccc1,-69.9%,/,10µM*,/,/,/
Cc1c(O)ccc(C(=O)COc2ccccc2F)c1O,-5.2%[3.69 µM],0.9%,/,5.0%,30.0*,85.9*
FC(F)(F)c1ccc(NC2=NCCCS2)cc1,-21.2%,-1.0%,-7.5%,14.1%,30.4*,43.0*
COCc1cc(C)nc(SCC(=O)Nc2ccc3c(c2)OCCO3)c1C#N,1.3%,-8.8%,3.7%,/,11.0*,19.1
O=c1sc2ccccc2c(=O)n1Cc1ccccc1F,-4.9%,1.1%,-3.1%,1.1%,8.0,3.0
COc1ccc(C(CC(=O)Nc2cccc(C)c2C)N2Cc3ccccc3C2=O)cc1 (configuration not stated),/,/,-3.1%,/,/,/
Cc1ccc(NC(=O)c2nc(S(=O)(=O)Cc3ccccc3)ncc2Cl)cc1,-8.2%,-3.7%,5.9%,0.1%,12.4,23.2
COc1ccc(CC(NC(C)=O)C(=O)N2CCN(C(=O)Nc3ccc(Cl)cc3)CC2)cc1OC (configuration not stated),-6.8%,-1.0%,-3.0%,0.8%,14.4*,43.8
